Measurements taken from PubChem BioAssay AID1159580 (chemical genetic matrix, 2015).
“And” between values parts separate entries of the source, which are not always exact repeats. Equal entries are not always repeated. Hit rate of the full screen: of about 5,500 compounds, about 2,000 (36%) were called active. Inconclusive results (about 18%) are left out. No stated cut-off is given here; in the data, active means normalized growth mostly below about 0.91 (no sharp cut-off); inconclusive means no clear call, values can overlap the other calls; inactive means mostly above about 0.92. The list shows a part of the results.

Assay: chemical genetic growth profiling, strain panel (AID 1159580);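 further: tested at 20 µM; growth read once vehicle control cultures reached saturation at 30 °C; 1 = growth at the plate median or of vehicle wells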
Conditions: S. cerevisiae deletion strains, growth OD

Measured: normalized growth

Oc1ccc2c3c1OC1[C@@H](O)CC[C@@]4(O)[C@@H](C2)N(CC2CCC2)CC[C@]314 (stereo partly specified)
inactive: locus YAL013W, strain DEP1, stronger effect = lower value 1.01 | locus YAL021C, strain ccr4, stronger effect = lower value 0.987 | locus YAL026C, strain drs2, stronger effect = lower value 1.02 | locus YAL030W, strain snc1, stronger effect = lower value 0.981 | locus YBL061C, strain skt5, stronger effect = lower value 0.997 | locus YBR009C, strain hhf1, stronger effect = lower value 1.01 | locus YBR021W, strain FUR4, stronger effect = lower value 1.02 | locus YBR023C, strain chs3, stronger effect = lower value 0.993 | locus YBR171W, strain sec66, stronger effect = lower value 0.974 | locus YBR229C, strain ROT2, stronger effect = lower value 1.02 | locus YBR231C, strain swc5, stronger effect = lower value 0.997 | locus YBR279W, strain paf1, stronger effect = lower value 0.999 | locus YCL011C, strain gbp2, stronger effect = lower value 1.01 | locus YCL016C, strain dcc1, stronger effect = lower value 1.02 | locus YCL029C, strain bik1, stronger effect = lower value 1.03 | locus YCL061C, strain MRC1, stronger effect = lower value 1 | locus YCL069W, strain vba3, stronger effect = lower value 0.993 | locus YCR088W, strain abp1, stronger effect = lower value 1.01 | locus YDL005C, strain med2, stronger effect = lower value 0.989 | locus YDL035C, strain GPR1, stronger effect = lower value 1.02 | locus YDL040C, strain nat1, stronger effect = lower value 1 | locus YDL074C, strain BRE1, stronger effect = lower value 1.04 | locus YDL101C, strain DUN1, stronger effect = lower value 1.02 | locus YDL134C, strain PPH21, stronger effect = lower value 1.02 | locus YDL185W, strain tfp1, stronger effect = lower value 1.02 | locus YDL192W, strain arf1, stronger effect = lower value 1.02 | locus YDR001C, strain nth1, stronger effect = lower value 1.02 | locus YDR069C, strain doa4, stronger effect = lower value 1 | locus YDR101C, strain arx1, stronger effect = lower value 1.01 | locus YDR137W, strain rgp1, stronger effect = lower value 1.01 | locus YDR150W, strain NUM1, stronger effect = lower value 1.02 | locus YDR159W, strain sac3, stronger effect = lower value 0.987 | locus YDR162C, strain NBP2, stronger effect = lower value 1.02 | locus YDR195W, strain ref2 0.974 | locus YDR297W, strain sur2, stronger effect = lower value 1.01 | locus YDR318W, strain mcm21, stronger effect = lower value 1.02 | locus YDR334W, strain swr1, stronger effect = lower value 0.994 | locus YDR335W, strain msn5, stronger effect = lower value 1 | locus YDR388W, stronger effect = lower value 1.01 | locus YDR392W, strain spt3, stronger effect = lower value 1.01 | locus YDR502C, strain sam2, stronger effect = lower value 1.02 | locus YEL003W, strain gim4, stronger effect = lower value 1 | locus YEL037C, strain rad23, stronger effect = lower value 0.988 | locus YEL061C, strain CIN8 (second series), stronger effect = lower value 0.99 | locus YEL061C, strain CIN8, stronger effect = lower value 1.01 | locus YER015W, strain faa2, stronger effect = lower value 0.996 | locus YER016W, strain bim1, stronger effect = lower value 1.01 | locus YER110C, stronger effect = lower value 1.02 | locus YER111C, strain swi4, stronger effect = lower value 0.997 | locus YER155C, strain BEM2 (second series), stronger effect = lower value 0.963 | locus YER155C, strain BEM2, stronger effect = lower value 1.01 | locus YER167W, strain BCK2, stronger effect = lower value 1.02 | locus YFR010W, strain ubp6, stronger effect = lower value 0.978 | locus YGL078C, strain dbp3, stronger effect = lower value 1.01 | locus YGL086W, strain mad1, stronger effect = lower value 1.01 | locus YGL167C, strain pmr1, stronger effect = lower value 0.99 | locus YGL173C, strain kem1, stronger effect = lower value 0.98 | locus YGL227W, strain vid30, stronger effect = lower value 0.986 | locus YGL240W, strain doc1, stronger effect = lower value 1.01 | locus YGL248W, strain PDE1, stronger effect = lower value 1.02 | locus YGL253W, strain hxk2, stronger effect = lower value 1.01 | locus YGR078C, strain PAC10, stronger effect = lower value 1.03 | locus YGR135W, strain pre9, stronger effect = lower value 1.01 | locus YGR229C, strain SMI1, stronger effect = lower value 1.03 | locus YGR252W, strain gcn5, stronger effect = lower value 0.984 | locus YHR013C, strain ard1, stronger effect = lower value 0.973 | locus YHR027C, strain rpn1, stronger effect = lower value 0.996 | locus YHR030C, strain SLT2, stronger effect = lower value 1.02 and 0.983 | locus YHR079C, strain IRE1 (second series), stronger effect = lower value 1.02 | locus YHR079C, strain IRE1, stronger effect = lower value 0.966 | locus YHR094C, strain hxt1, stronger effect = lower value 1.01 | locus YHR129C, strain ARP1, stronger effect = lower value 1 | locus YHR142W, strain chs7, stronger effect = lower value 1.01 | locus YHR200W, strain rpn10, stronger effect = lower value 1.01 | locus YIL066C, strain RNR3, stronger effect = lower value 1.02 | locus YIL073C, strain SPO22, stronger effect = lower value 1.07 | locus YIL125W, strain kgd1, stronger effect = lower value 1.01 | locus YIR030C, strain dcg1, stronger effect = lower value 1.01 | locus YJL092W, strain hpr5, stronger effect = lower value 0.99 | locus YJL095W, strain BCK1 (second series), stronger effect = lower value 0.985 | locus YJL095W, strain BCK1, stronger effect = lower value 1.03 and 0.981 | locus YJL115W, strain asf1, stronger effect = lower value 0.974 | locus YJL129C, strain trk1, stronger effect = lower value 0.974 | locus YJL134W, strain LCB3, stronger effect = lower value 1.01 | locus YJL154C, strain vps35, stronger effect = lower value 0.999 | locus YJL164C, strain tpk1, stronger effect = lower value 1.01 | locus YJL166W, strain qcr8, stronger effect = lower value 0.986 | locus YJL168C, strain set2, stronger effect = lower value 1.01 | locus YJL187C, strain SWE1 (second series), stronger effect = lower value 1.03 | locus YJR043C, strain POL32, stronger effect = lower value 1.04 | locus YJR066W, strain TOR1, stronger effect = lower value 0.905
